Compound activity deposited in PubChem by National Center for Advancing Translational Sciences (NCATS).
TDP43 rescue: qHTS of TDP-43 Inhibitors; Potency, µM (doses to about 46.1 µM), inactives show at the highest dose growth rescue (activation), most hits filed as activators; 410,000 tested, 1.8% active; AID 652104, 2013; TDP-43 expressing yeast growth rescue, BacTiter-Glo, 24 h; further: potency means the concentration at half of the fitted maximal effect; % of control where 0% means no effect; nearly all actives have a fitted effect of over 50% in size
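Yeast expressing TDP-43 (pregrown in raffinose, seeded at OD600=0.02 in galactose medium) exposed to compounds 24 hr at 30 deg C. Growth read by BacTiter-Glo luminescence; rescue of toxicity appears as increased signal.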
Abeta yeast res: qHTS for compounds that reverse cellular toxicity of Amyloid beta (A-beta) peptide in yeast: Primary Screen. yeast expressing A-beta42, growth rescue, OD600, 48 h; response scale: 0% DMSO, 100% iron-clioquinol control. Potency, µM (titrated, usually from 46.1 µM), actives largely listed as activators. 410,000 tested, 0.063% active; further: potency means the concentration at half of the fitted maximal effect; nearly all actives have a fitted effect of over 55% in size
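Yeast A-beta toxicity model in growth medium with pinned compounds, 48 h at 30 C; growth read as absorbance at 600 nm. Normalized to FeCl3/clioquinol equimolar mix (positive) and DMSO (negative).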
FUS suppressor: qHTS for Suppressors of FUS Proteinopathy: Primary screen using FUS-linked yeast assay; S. cerevisiae FUS-expressing, growth rescue, OD600, 24 h; Potency, µM (top dose mostly 76.6 µM), most hits filed as activators; 390,000 tested, 0.24% active; AID 1347120, 2019;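 further: potency means the concentration at half of the fitted maximal effect; plate controls were DMSO vehicle for no effect and reference control for full effect; nearly all actives have a fitted effect of over 55% in size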
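Yeast FUS proteinopathy model; galactose-induced FUS (2%), starting OD 0.005. Cpds in dilution series, 24hr, 30C, 99% humidity. Abs 600 nm growth. Pos ctrl CP55940 (top 92uM final); neg ctrl DMSO.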
aSyn yeast inh: qHTS of alpha-syn Inhibitors. Yeast expressing alpha-synuclein, growth rescue, BacTiter-Glo, 24 h. Potency, µM (titrated, usually from 46.1 µM), inactives show at the highest dose growth rescue (activation), usual class: activators. 370,000 tested, 0.14% active. AID 652106, 2013; further: potency means the concentration at half of the fitted maximal effect; % of control where 0% means no effect; nearly all actives have a fitted effect of over 65% in size
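Readout is rescue of growth in alpha-synuclein-expressing yeast, so inhibitors of toxicity appear as activators. Growth after 24 hr at 30 deg C in galactose medium is quantified by luminescence.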
PTHR1 agonist: qHTS for PTHR1 Agonists: Primary Screen. Parathyroid hormone/parathyroid hormone-related peptide receptor (Homo sapiens), Q03431. HEK293 GP2 PTHR1 cells, GloSensor cAMP luminescence, 1 h. Potency, µM (highest dose often 115 µM), for inactives: top-dose activation, actives largely listed as activators. 410,000 tested, 0.075% active. AID 743266, 2014; further: potency means the concentration at half of the fitted maximal effect; nearly all actives have a fitted effect of over 55% in size
Target sequence (Q03431 whole entry, looked up): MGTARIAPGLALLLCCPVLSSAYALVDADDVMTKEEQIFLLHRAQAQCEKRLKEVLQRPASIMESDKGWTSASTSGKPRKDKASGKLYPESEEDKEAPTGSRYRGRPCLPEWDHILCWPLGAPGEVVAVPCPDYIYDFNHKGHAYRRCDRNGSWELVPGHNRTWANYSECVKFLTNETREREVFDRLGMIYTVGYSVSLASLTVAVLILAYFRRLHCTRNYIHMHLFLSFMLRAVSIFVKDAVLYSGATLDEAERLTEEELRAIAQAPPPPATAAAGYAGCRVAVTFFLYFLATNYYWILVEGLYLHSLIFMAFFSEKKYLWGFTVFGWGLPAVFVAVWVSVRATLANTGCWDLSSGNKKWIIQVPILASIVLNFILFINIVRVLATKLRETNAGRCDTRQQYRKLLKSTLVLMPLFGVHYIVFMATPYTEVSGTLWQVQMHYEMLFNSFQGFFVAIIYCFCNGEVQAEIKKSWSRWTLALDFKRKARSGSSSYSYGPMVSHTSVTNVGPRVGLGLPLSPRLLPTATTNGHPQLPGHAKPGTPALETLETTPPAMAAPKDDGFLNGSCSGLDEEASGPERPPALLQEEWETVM
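HEK-293-derived GP2 cells expressing PTHR1 and a GloSensor cAMP reporter, 3,000/well, plated overnight, given luciferin plus IBMX (each 0.5 mM as added) for 1 h at 37 °C, then compound for 1 h at 37 °C. Luminescence was read after 15 min at room temperature.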
LDHA inh: qHTS assay for inhibitors of human lactate dehydrogenase. AID 1347041, 2019. 480,000 tested, 0.15% active. purified LDHA, NADH/diaphorase-resazurin fluorescence; stronger effect = lower value. activity change, % (values are at about 110 or 230 µM). L-lactate dehydrogenase A chain (Homo sapiens), P00338; in the data active means activity change below about -30%; inconclusive means mostly about -25% to -30%;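 further: plate controls were DMSO wells for no effect and wells without enzyme for full effect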
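Enzyme activity of human lactate dehydrogenase 5 (2 nM; 0.06 mM NADH, 0.2 mM pyruvate, 5 min, RT) is measured via a resazurin/diaphorase fluorescence readout of residual NADH.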
Active calls of the source: *; [ ] = remark or other dose. Rows were chosen to be rich in hits. Some 1.9% of all compounds tested hit in one or more screens of this group. Unless noted, the call rests on the fitted dose curve; in most records, active means well fitted curve in the direction sought with a large enough effect; inconclusive means small, poorly fitted or top-dose-only effect, or another doubt; inactive means no such curve, though single readings can be large; an effect the other way counts as inactive or inconclusive.

How did COc1ccc(-c2nc3ccccc3n2Cc2ccc(C(C)C)cc2)cc1 do in these assays?
TDP43 rescue: 22µM*; Abeta yeast res: inactive; FUS suppressor: inactive; aSyn yeast inh: 1%; PTHR1 agonist: -21%; LDHA inh: 5

What do the screens show for `COc1cccc(C(O)c2nc(/C=C/c3ccccc3)cs2)c1` (stereo not given)?
TDP43 rescue: 22µM*; Abeta yeast res: inactive; FUS suppressor: inactive; aSyn yeast inh: inconclusive; PTHR1 agonist: inactive; LDHA inh: -1

What do the screens show for `CCCCn1nnnc1CSc1nnc(-c2ccccc2)n1-c1ccccc1`?
LDHA inh: -31*

Results for COc1ccc(NCc2ccc([N+](=O)[O-])s2)c(OC)c1 ?
TDP43 rescue: 10µM*; Abeta yeast res: inactive; aSyn yeast inh: 17%; PTHR1 agonist: inactive; LDHA inh: 25

What do the screens show for `CCCC(=O)NC1=C(Cl)C(=O)c2ccccc2C1=O`?
TDP43 rescue: -91%; Abeta yeast res: inactive; aSyn yeast inh: -83%; PTHR1 agonist: inactive; LDHA inh: 43

Results for Cc1cccc(N2CCN(C(=O)C3(S(=O)(=O)c4ccc(Cl)cc4)CC3)CC2)c1C ?
TDP43 rescue: 35µM*; Abeta yeast res: inactive; FUS suppressor: inconclusive; aSyn yeast inh: 0%; PTHR1 agonist: -24%; LDHA inh: 0

What do the screens show for `Cc1cccc(-c2nc3nc(C)cc(NC(C)c4ccccc4)n3n2)c1` (stereo not given)?
TDP43 rescue: 25µM*; Abeta yeast res: inactive; FUS suppressor: inactive; aSyn yeast inh: -9%; PTHR1 agonist: -8%; LDHA inh: 1

How did CCn1c(=O)c(-c2ccccc2)c(O)c2ccccc21 do in these assays?
TDP43 rescue: inconclusive; Abeta yeast res: inactive; FUS suppressor: inactive; aSyn yeast inh: -8%; PTHR1 agonist: -29%[57.5 µM]; LDHA inh: -5

Results for Cc1ccccc1OCC(=O)Nc1c(N2CCCC2)c2ccccc2oc1=O ?
LDHA inh: -1

What do the screens show for `O=C(c1cc2c(s1)CCCC2)N1CCN(c2ncccn2)CC1`?
LDHA inh: 6

How did CC1Oc2ccccc2N(Cc2ccccc2Cl)C1=O (stereo not given) do in these assays?
TDP43 rescue: 19%; Abeta yeast res: inactive; FUS suppressor: inactive; aSyn yeast inh: 9%; PTHR1 agonist: -9%[57.5 µM]; LDHA inh: 0

What do the screens show for `O=C(Nc1cccn(Cc2c(Cl)cccc2Cl)c1=O)c1c(Cl)cccc1Cl`?
TDP43 rescue: 10µM*; Abeta yeast res: inactive; FUS suppressor: inactive; aSyn yeast inh: -7%; PTHR1 agonist: -14%[57.5 µM]; LDHA inh: -3

Results for C[C@@H]1CN([C@H](C)CO)C(=O)CCCn2cc(nn2)CO[C@H]1CN(C)S(=O)(=O)c1ccc2c(c1)OCCCO2 ?
TDP43 rescue: 0%; Abeta yeast res: inactive; FUS suppressor: inactive; aSyn yeast inh: -2%; PTHR1 agonist: inactive; LDHA inh: -30*

What do the screens show for `CCOc1cc(/C=C/C(=O)c2ccc(C3CCCCC3)cc2)ccc1OC`?
LDHA inh: -17

What do the screens show for `COc1ccc(N2COC3c4cccc5cccc(c45)C32)cc1` (stereo not given)?
TDP43 rescue: 11µM*; Abeta yeast res: inactive; FUS suppressor: inactive; aSyn yeast inh: -6%; PTHR1 agonist: -13%; LDHA inh: 10

How did COc1cc(-c2coc3c(C(=O)NCc4ccccc4)cccc23)ccc1O do in these assays?
TDP43 rescue: 13µM*; Abeta yeast res: inactive; FUS suppressor: inconclusive; aSyn yeast inh: 4%; PTHR1 agonist: -13%; LDHA inh: -6

Results for CC(C)c1ccc(-c2csc(N=C(N)N)n2)cc1 ?
LDHA inh: 1

Results for O=C(C1COc2ccccc2O1)N1CCN(c2nc3ccccc3s2)CC1 (stereo not given) ?
TDP43 rescue: 11µM*; Abeta yeast res: inactive; FUS suppressor: inactive; aSyn yeast inh: 7%; PTHR1 agonist: -45%; LDHA inh: -6

Results for CC1(C(=O)Nc2ccc3c(c2)OCCO3)CCN1C(=O)C1(c2ccc(Cl)cc2)CC1 (stereo not given) ?
TDP43 rescue: 35µM*; Abeta yeast res: inactive; FUS suppressor: inactive; aSyn yeast inh: 6%; PTHR1 agonist: -16%; LDHA inh: -3

How did CC(NC(=O)c1cc(-c2ccncc2)nc2ccccc12)c1ccco1 (stereo not given) do in these assays?
LDHA inh: 0

Results for CCN(CC)C1=N/C(=C\c2ccc(OC)cc2)C(=O)N1c1ccccc1 ?
TDP43 rescue: 22µM*; Abeta yeast res: inactive; FUS suppressor: inactive; aSyn yeast inh: 9%; PTHR1 agonist: inactive; LDHA inh: 5

Results for CC1=C(C(=O)N2CCCCC2)C2(CCC(C)CC2)OC1=O (stereo not given) ?
TDP43 rescue: 0%; Abeta yeast res: inactive; FUS suppressor: inactive; aSyn yeast inh: -1%; PTHR1 agonist: inactive; LDHA inh: -8

Results for CCC(NC(=O)CCc1c(C)c2cc3c(C)c(C)oc3cc2oc1=O)C(=O)N[C@@H](Cc1ccccc1)C(=O)O (stereo not given in full) ?
TDP43 rescue: 0%; Abeta yeast res: inactive; FUS suppressor: 28µM*; aSyn yeast inh: 5%; PTHR1 agonist: inconclusive; LDHA inh: 7

What do the screens show for `N#Cc1ccccc1CSc1nc2ccsc2c(=O)n1Cc1ccccn1`?
TDP43 rescue: inconclusive; Abeta yeast res: inactive; FUS suppressor: inactive; aSyn yeast inh: 14%; PTHR1 agonist: 1%; LDHA inh: 1

Results for O=C(NNC(=O)c1cc2cc3ccccc3nc2s1)c1cccc(Cl)c1 ?
TDP43 rescue: 20%; Abeta yeast res: inactive[9.22 µM]; FUS suppressor: inactive; aSyn yeast inh: -1%; PTHR1 agonist: -17%; LDHA inh: -51*

How did O=C(NCc1ccccc1F)c1cccs1 do in these assays?
TDP43 rescue: 8%; Abeta yeast res: inactive; FUS suppressor: inactive; aSyn yeast inh: 0%; PTHR1 agonist: inactive; LDHA inh: -12

Results for CCOC(=O)N1CCN(c2nc(C)c3c(n2)CC(c2ccc(Cl)cc2)CC3=O)CC1 (stereo not given) ?
LDHA inh: -4

What do the screens show for `CC1=C(C(=O)N2CCc3ccccc32)C2(CCC(C)CC2)OC1=O` (stereo not given)?
TDP43 rescue: 13µM*; Abeta yeast res: inactive; FUS suppressor: inactive; PTHR1 agonist: -17%; LDHA inh: 0
